# In ChEMBL document CHEMBL3988442, “University of Dundee, Small-Polar-MMV Screening Library” (2021):
# The campaign covered roughly 48,000 compounds. About 13,000 (27%) showed an effect of 50% or more. The list shows a part of the results.
# Tested on: Wolbachia pipientis
# Assay: Anti-Wolbachia Cell-Based Screen
# Format: functional
# Set-up: scale not given: in the data most compounds retested in dose-response had high values
# Conditions: 5 µM
row,SMILES,Percent Effect
1,Clc1ccc(OCCc2cc(C3CCN(c4ncccn4)C3)n[nH]2)cc1 (stereo not drawn),119.6%
2,CCc1cnc(CNc2cccc3c2CCN(S(=O)(=O)CC)C3)o1,-1.845%
3,CC(C)N1[C@H](Cn2cccn2)C[C@@H]2CN(C3CCOCC3)CC[C@@H]21.O=C(O)C(F)(F)F.O=C(O)C(F)(F)F.O=C(O)C(F)(F)F,7.148%
4,Cc1cc(N(C)C)nc(C2(C)CCCN2CC(N)=O)n1 (stereo not drawn),87.15%
5,CNC(=O)[C@H]1C[C@@H]2CN(S(=O)(=O)c3ccccc3)C[C@@H]2N1C.O=C(O)C(F)(F)F,-12.02%
6,O=C(c1cnc(-c2cnccn2)s1)N1CCCC1Cn1cccn1 (stereo not drawn),93.62%
7,CCc1nc(CNC2CCCCNC2=O)cs1 (stereo not drawn),-6.937%
8,Cn1cc(CN2CCCC(c3nc(O)cc(-c4cccs4)n3)C2)cn1 (stereo not drawn),121.4%
9,OC1(CN2CCCC2)COCCN(c2ncnc3[nH]cnc23)C1 (stereo not drawn),9.273%
10,CC(Oc1cccc(Cl)c1)C(=O)Nc1cnn(CC(=O)NC2CC2)c1 (stereo not drawn),3.95%
11,Cc1ccc(-c2nc(CN3CCOCS3(=O)=O)c(C)o2)cc1,-5.038%
12,Nc1ccc(CC2COc3ccccc3C2)cn1 (stereo not drawn),18.77%
13,O=c1[nH]c2nc(NC3CC3)ncc2c(=O)n1-c1ccc(F)cc1,8.247%
14,COc1cc(F)ccc1N(C)Cc1cccnc1,-2.533%
15,O=C(N1CCOCC1)N1CCc2ncnc(NC3CC3)c2CC1,0.5236%
16,CC(C)(C)c1cc2ncn(CCCN3CCCCC3CO)c(=O)c2s1 (stereo not drawn),91.32%
17,CCN1CC(C)(C)CN(C(=O)CCc2ccccc2)CC1=O,98.77%
18,CCOc1cccc(CCNC(=O)Cc2cccc(O)c2)n1,19.48%
19,Cc1n[nH]c(C)c1CCNC(=O)C1CCCN(Cc2ccco2)C1 (stereo not drawn),-10.07%
20,Cc1nn(C)c(N(C)C)c1CNCc1ccc(OCC(N)=O)cc1.Cl,3.035%
21,CCS(=O)(=O)N1CCc2ccc(NC(=O)Nc3ccccc3C)cc21,122.8%
22,O=C(CCCOc1cccc(F)c1)N1CCCC(n2cncn2)C1 (stereo not drawn),133%
23,O=C(c1ccc(O)c(Cl)c1)N(Cc1ccncc1)C1CC1,5.687%

row,SMILES,Percent Effect
1,Cc1cc(-c2cnc(NCc3ccncc3)nc2C(C)C)on1,155.1%
2,CN(Cc1ccoc1)C(=O)C1CCN(C(=O)C2CCCC2)CC1,-1.17%
3,O=S(=O)(Cc1ccccc1Cl)NC(CO)c1ccco1 (stereo not drawn),-8.194%
4,Nc1nccnc1C(=O)N(Cc1ccccc1O)CC1CCCO1 (stereo not drawn),-11.08%
5,Cc1cc(C(C)NC(=O)CCN2C(=O)c3ccccc3C2=O)c(C)o1 (stereo not drawn),-2.425%
6,Cc1ccc(CN2CCC3(C2)C(=O)N(CC(C)C)c2ccccc23)s1 (stereo not drawn),8.577%
7,CC(=O)N1CCC(Oc2ccc(Cl)cc2C(=O)N2CCCO2)CC1,5.175%
8,COc1ncccc1CNC(=O)NC1CCOc2ccccc21 (stereo not drawn),3.95%
9,CN(C)C(=O)c1cccc(NC(=O)CN2CCCCC2C2OCCO2)c1 (stereo not drawn),-9.797%
10,O=C(O)C(F)(F)F.O=C(c1cccc(F)c1)N1CCC2(CC1)CC(N1CCOCC1)C2,110.5%
11,c1ccc(-n2ncc(CNC3CCc4ncnn4C3)n2)cc1 (stereo not drawn),-11.2%
12,CCc1cnc(NCC2OCCc3ccccc32)nc1 (stereo not drawn),32.64%
13,Cc1c(NCC(C)(C)C)cccc1C(=O)NCc1ncnn1C,-8.622%
14,Cc1sc(C(=O)NC(C)C)cc1S(=O)(=O)N(C)C,135.1%
15,CC(=O)NC1CCN(C(=O)c2cnc(COc3ccccc3)nc2O)C1 (stereo not drawn),1.868%
16,CCNC(=O)Cc1c(C)nc2c(c1C)c(=O)[nH]n2C,-13.5%
17,O=S(=O)(NCC(c1ccsc1)N1CCCCCC1)c1cccs1 (stereo not drawn),116.8%
18,O=C(COc1ccccc1O)N1CCOC(C(F)(F)F)C1 (stereo not drawn),13.92%
19,CNC(=O)CCN1CCCC1c1ccccc1Br (stereo not drawn),10.79%
20,Cc1csc(C(=O)N2CCCC(c3[nH]ncc3S(C)(=O)=O)C2)c1 (stereo not drawn),97.17%
21,O=C(CSCc1ccncc1)NCc1csc(Br)c1,146.4%
22,CCN(C(=O)NCc1cccnc1N(C)C)C(C)c1cccnc1 (stereo not drawn),-18.28%
23,CC(C)N1CCC2(CC1)CC(c1cccnc1)C(=O)N2 (stereo not drawn),-11.82%

row,SMILES,Percent Effect
1,CCOCC(=O)N1CC[C@H]2[C@@H]1CCC(=O)N2Cc1csc(C)n1,22.07%
2,CNCC[C@H]1CC(C)(C)Oc2ccc(OC)cc21,108.6%
3,FC(F)(F)Oc1cccc(CNC[C@H]2Cn3ccnc3CO2)c1,-15.74%
4,CC(C)N(C)C[C@H]1OC[C@@H]2CCN(Cc3cccc(C#N)c3)C[C@@H]21.O=C(O)C(F)(F)F.O=C(O)C(F)(F)F,7.862%
5,CN1[C@@H](c2ccccc2)[C@@H](C(=O)NCc2ccncc2)C[C@@]1(C)C(=O)O,1.416%
6,CC(C)C(=O)NC1CCN(CCO)CC1,-14.55%
7,Cc1n[nH]cc1CNc1ccc2c(c1)N(C(=O)OC(C)(C)C)CCC2,-11.3%
8,Cc1cccc2c1nc(CCO)n2-c1ccc(NS(C)(=O)=O)nc1,-11.32%
9,O=C(c1cc(=O)[nH]c(=O)[nH]1)N1CCCCC1c1nc2cc(F)ccc2[nH]1 (stereo not drawn),-7.879%
10,O=C(CSc1ccc(F)cc1)NS(=O)(=O)c1ccc2c(c1)OCCO2,-12.15%
11,Cc1cc2n(n1)CC(CNC1CCN(C3CC3)CC1)CN2 (stereo not drawn),-6.962%
12,CNC(=O)[C@H]1C[C@@H]2CN(S(=O)(=O)c3ccc(C)c(F)c3)C[C@@H]2N1C.O=C(O)C(F)(F)F,-6.907%
13,Cn1nc(C2CCNCC2)c2c(C(=O)NC3CC3)cc(C3CC3)nc21,128.7%
14,Cc1ccc(N2CCCC(NCc3ccsc3)C2)nn1 (stereo not drawn),-6.53%
15,COc1cc(CO)c(OC)c2c1OCO2,0.3319%
16,Cc1nc(CN2CCCC(NCCc3ccccc3Cl)C2)no1 (stereo not drawn),-3.863%
17,COc1ccc(C(=O)N2C[C@H]3CC[C@@H]2CN(C)C3)cc1Cl,-11.94%
18,O=S(=O)(CCN1CCCC1Cn1cncn1)c1ccccc1 (stereo not drawn),102.1%
19,Cc1ccc(CN(C)C(=O)CN2CCCC2c2cnn(C)c2)o1 (stereo not drawn),-1.976%
20,Cc1ccc(CN2CC[C@H]3[C@H](CO[C@H]3CN(C)C)C2)o1.O=C(O)C(F)(F)F.O=C(O)C(F)(F)F,-5.785%
21,CC(Cn1cccn1)NCc1csc(-c2ccc3c(c2)OCO3)n1 (stereo not drawn),-1.421%
22,Cc1nn(C)c(Cl)c1C1CCCN1C(=O)c1cccn1C (stereo not drawn),113.6%
